This is a sample that favours compounds with a hit; in the whole collection about 1.1% have one here.
AmpC inh detg – blocks E. coli AmpC beta-lactamase in detergent assay. P00811. AmpC hydrolysis of nitrocefin, absorbance 480 nm, 0.01% Triton. Potency, µM (titrated, usually from 114 µM), most hits filed as inhibitors. hit rate 0.041% among 370,000; note: nearly all actives have a fitted effect of over 25% in size
Target sequence (P00811 whole entry, looked up): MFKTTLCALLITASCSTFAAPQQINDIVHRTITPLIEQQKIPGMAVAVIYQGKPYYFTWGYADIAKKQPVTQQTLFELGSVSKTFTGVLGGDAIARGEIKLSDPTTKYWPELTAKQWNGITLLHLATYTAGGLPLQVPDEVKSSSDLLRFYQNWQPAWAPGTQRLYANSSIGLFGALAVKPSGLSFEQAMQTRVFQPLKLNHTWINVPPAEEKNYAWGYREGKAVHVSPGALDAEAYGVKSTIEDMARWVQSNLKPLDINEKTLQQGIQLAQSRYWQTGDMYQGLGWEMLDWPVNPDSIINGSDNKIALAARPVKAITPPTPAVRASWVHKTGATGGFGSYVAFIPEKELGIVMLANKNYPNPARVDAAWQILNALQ
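AmpC (5.3 nM in the dispensed reagent) in 20 mM phosphate pH 7.0 with 0.01% (detergent screen) or 0.0001% Triton X-100 was preincubated with compounds for 15 min at room temperature. Nitrocefin was then added from an 800 uM solution, and hydrolysis was followed at 480 nm.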
SARS PLpro yeast – inhibitors of SARS-CoV papain-like protease in yeast; S. cerevisiae expressing SARS-CoV PLpro, growth rescue; Potency, µM (top dose mostly 32.9 µM), hits mostly activators; hit rate 0.19% among 330,000; AID 485353; calls by dose curve; note: nearly all actives have a fitted effect of over 55% in size
FBPA Giardia inh – blocks Giardia fructose-bisphosphate aldolase activity; A8B2U2; purified Giardia FBPA; Potency, µM (top dose mostly 59.6 µM), actives largely listed as inhibitors; hit rate 0.71% among 290,000; AID 2451; note: nearly all actives have a fitted effect of over 55% in size
Target sequence (A8B2U2 whole entry, looked up): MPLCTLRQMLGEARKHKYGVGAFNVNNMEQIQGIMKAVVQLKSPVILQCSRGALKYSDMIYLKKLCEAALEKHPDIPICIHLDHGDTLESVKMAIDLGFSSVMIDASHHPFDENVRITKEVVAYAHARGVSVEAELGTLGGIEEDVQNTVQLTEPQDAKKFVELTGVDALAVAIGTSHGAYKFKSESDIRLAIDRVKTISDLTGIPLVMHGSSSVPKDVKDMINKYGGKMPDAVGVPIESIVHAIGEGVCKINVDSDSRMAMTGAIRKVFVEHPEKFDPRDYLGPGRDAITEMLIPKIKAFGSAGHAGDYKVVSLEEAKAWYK
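Giardia FBPA (40 nM reagent) was preincubated 10 min at RT with compound (up to 57.5 uM final), then substrate plus GAPDH/TPI/NAD/arsenate coupling system with diaphorase/resazurin was added; resorufin fluorescence (525/598 nm) was read after 20 min.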
AmpC inh no detg – inhibitors of E. coli AmpC beta-lactamase without detergent; hit rate 0.52% among 330,000; Potency, µM (doses to about 57.1 µM), most hits filed as inhibitors; AmpC nitrocefin hydrolysis, absorbance 480 nm, 0.0001% Triton; note: nearly all actives have a fitted effect of over 20% in size
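AmpC (5.3 nM in the dispensed reagent) in 20 mM phosphate pH 7.0 with 0.01% (detergent screen) or 0.0001% Triton X-100 was preincubated with compounds for 15 min at room temperature. Nitrocefin was then added from an 800 uM solution, and hydrolysis was followed at 480 nm.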
Of the large screens only hits and unclear results are named; the others gave an inactive call. Unless noted, calls come from the whole dose curve; as a rule, active = well fitted curve in the direction sought with a large enough effect; inconclusive = small, poorly fitted or top-dose-only effect, or another doubt; inactive = no such curve, though single readings can be large; an effect the other way counts as inactive or inconclusive.

Cc1cc(/C=C(\C#N)C(=O)NCCc2c[nH]c3ccccc23)c(C)n1C	AmpC inh no detg 25.1µM
O=C(O)c1ccc(NC2=C/C(=N/S(=O)(=O)c3ccccc3)c3ccccc3C2=O)cc1	FBPA Giardia inh inconclusive
CCOC(=O)N1CCC(NC(=O)c2cc(C(=O)NC3CCCC3)ccc2CO)CC1	AmpC inh detg inconclusive, AmpC inh no detg 0.71µM
CCOC(=O)c1ccccc1NC(=O)CSc1ccc(-c2sc(-c3ccccc3)nc2C)nn1	none (no result: SARS PLpro yeast, FBPA Giardia inh, AmpC inh no detg)
N#C/C(=C/c1ccc(Br)s1)C(=O)NCCc1c[nH]c2ccccc12	none
CCc1[nH]c(=S)c(C#N)c(-c2ccccc2)c1C(=O)OC	SARS PLpro yeast inconclusive, FBPA Giardia inh inconclusive, AmpC inh no detg 15.8µM
Cc1ccc(NS(=O)(=O)c2ccc(C(=O)N3CCCC(C(F)(F)F)C3)cc2)cc1 (configuration not stated)	AmpC inh detg inconclusive, AmpC inh no detg 35µM (no result: FBPA Giardia inh)
Oc1ccc(/C=N/N=C/c2ccc(O)c(O)c2)cc1O	FBPA Giardia inh inconclusive
O=c1c(O)c(-c2ccc(O)c(O)c2)oc2ccccc12	none (no result: AmpC inh detg, SARS PLpro yeast, AmpC inh no detg)
COC(=O)C(C(C)=O)C1c2ccccc2C=C(C)N1C(=O)OC (configuration not stated)	none (no result: AmpC inh detg, SARS PLpro yeast, AmpC inh no detg)
COc1ccc(-c2[nH]c(-c3cccc(OC)c3)nc2SCC(=O)NCc2ccco2)cc1	AmpC inh no detg 10µM
O=Cc1ccc(C(=O)OCC(=O)NC(=O)Nc2ccccc2F)cc1	AmpC inh no detg 28.2µM (no result: AmpC inh detg, FBPA Giardia inh)
C/C(=N\NC(=O)c1nnn(-c2nonc2N)c1CN(C)c1ccccc1)c1ccc(O)cc1	AmpC inh no detg 25µM
C/C(=N/Nc1ccc(C(=O)O)cc1)c1ccc(O)c(O)c1O	FBPA Giardia inh 7.06µM
O=C(O)CCC/C=C\C[C@@H]1[C@@H](CC[C@@H](O)CCc2ccccc2)[C@H](O)C[C@@H]1O	none (no result: AmpC inh detg, SARS PLpro yeast, AmpC inh no detg)
O=c1cc(CO)oc(C(Nc2ccccn2)c2ccc(C(F)(F)F)cc2)c1O (configuration not stated)	none
Cc1ccc(N/N=C(/Sc2nnnn2-c2ccccc2)C(=O)c2ccccc2)cc1	AmpC inh detg 35.5µM, AmpC inh no detg 3.98µM
Cc1cc2c(C)ccc(C)c2nc1SCC(=O)c1cccs1	AmpC inh detg inconclusive, AmpC inh no detg 0.18µM
COC(=O)C1C(=O)c2c([nH]c(C(=O)OCC3CCCO3)c2C)CC1C (configuration not stated)	AmpC inh detg inconclusive, AmpC inh no detg 10µM
Cc1cc(C)c(S(=O)(=O)Nc2ccc[nH]c2=O)c(C)c1	FBPA Giardia inh 5.61µM
CC(C)C[C@H](NC(=O)[C@H](CO)NC(=O)CNC(=O)[C@H](CCCCN)NC(=O)[C@H](CCCN=C(N)N)NC(=O)[C@H](C)NC(=O)[C@H](Cc1ccccc1)NC(=O)[C@@H](N)CCCN=C(N)N)C(=O)N[C@@H](CCCN=C(N)N)C(=O)N[C@@H](CCC(N)=O)C(=O)N[C@@H](CCCCN)C(=O)N[C@@H](CC(N)=O)C(=O)N[C@H](C(=O)O)C(C)C	none (no result: AmpC inh detg, SARS PLpro yeast, AmpC inh no detg)
Cc1ccccc1OCc1ccc(-c2nc(C#N)c(NCc3cccnc3)o2)o1	none (no result: SARS PLpro yeast, FBPA Giardia inh, AmpC inh no detg)
CCSc1nnc(NC(=O)C2CCCN(S(=O)(=O)c3cnc[nH]3)C2)s1 (configuration not stated)	AmpC inh no detg 44.7µM
COc1ccccc1NS(=O)(=O)c1ccc(C(=O)N2CCCC(C(F)(F)F)C2)cc1 (configuration not stated)	none (no result: FBPA Giardia inh)
CCC(C)C(NC(=O)OC(C)(C)C)C(=O)NC1COC2CC(n3ccc(NC(C)=O)nc3=O)OC12 (configuration not stated)	none (no result: AmpC inh detg, SARS PLpro yeast, AmpC inh no detg)
Cc1cc(C)c(S(=O)(=O)/N=C2\C=C(Nc3ccc(C(=O)O)cc3)C(=O)c3ccccc32)c(C)c1	FBPA Giardia inh inconclusive, AmpC inh no detg 13µM
Cc1ccc(-n2nc(C(=O)Nc3cccc(C#N)c3)c3c4ccccc4n(C)c3c2=O)cc1	none (no result: SARS PLpro yeast, FBPA Giardia inh, AmpC inh no detg)
O=C(Cn1nc(C(=O)O)c2ccccc2c1=O)Nc1cc(Cl)cc(Cl)c1	AmpC inh no detg 11µM
O=S(=O)(c1ccc(-c2csc(Nc3ccc(F)cc3)n2)cc1)N1CCCC1	AmpC inh no detg 8.91µM
CCCSc1nc(-n2ncc(C#N)c2N)c2c3c(sc2n1)CCC(C)C3 (configuration not stated)	AmpC inh no detg 2µM
CC(=O)Oc1cc2cccc(OC(C)=O)c(=O)c2c(OC(C)=O)c1OC(C)=O	AmpC inh detg inconclusive, SARS PLpro yeast 8.91µM
Cn1c2c(c(=O)[nH]c1=O)C(c1ccc(O)cc1)C1=C(N2)c2ccccc2C1=O (configuration not stated)	AmpC inh no detg 17.8µM
O=C(c1ccc2nc(-c3ccco3)c(-c3ccco3)nc2c1)N1CCN(c2ccccc2)CC1	AmpC inh detg inconclusive, FBPA Giardia inh inconclusive
CCc1cnc2c(c1SC(C(C)=O)C(=O)N(C)C)c(=O)n(C)c(=O)n2C (configuration not stated)	none (no result: SARS PLpro yeast, FBPA Giardia inh, AmpC inh no detg)
CCN1CCN(C(=O)c2cnn3c(C(F)F)cc(-c4ccc(C)cc4)nc23)CC1	none
CCc1cccc2cc(C(O)CNC(C)(C)C)oc12 (configuration not stated)	none (no result: AmpC inh detg, SARS PLpro yeast, AmpC inh no detg)
Cc1ccc(Cl)cc1N1CCN(C(=O)C2CCN(c3nnc(-n4cccc4)s3)CC2)CC1	AmpC inh detg inconclusive, AmpC inh no detg 1.78µM
Fc1cccc(Cl)c1-c1nnc2ccc(N3CCOCC3)nn12	none
C=CCNC(=O)Nc1ccc(Br)cc1Cl	none
O=C(Cn1nc(C(=O)O)c2ccccc2c1=O)Nc1ccc(Br)cc1	none
CCc1ccc(S(=O)(=O)/N=C2/C=C(Sc3ncn[nH]3)C(=O)c3ccccc32)cc1	FBPA Giardia inh 0.79µM, AmpC inh no detg 20µM
O=C(CSCc1cc(=O)[nH][nH]1)Nc1ccc(F)cc1	AmpC inh detg inconclusive
COCCOC(=O)c1[nH]c2c(c1C)C(=O)C(C(=O)OC)C(C)C2 (configuration not stated)	FBPA Giardia inh inconclusive
CNC(C)Cc1ccccc1Sc1ccc(O)cc1 (configuration not stated)	AmpC inh detg inconclusive
C[C@H]1Cc2c(COc3ccccc3)nc3c(c2CO1)CN(S(=O)(=O)c1ccc2c(c1)OCCN2C)CC3	none (no result: AmpC inh detg, SARS PLpro yeast, AmpC inh no detg)
CCCc1nc(SCC(=O)N2CCCc3ccccc32)c2c(=O)n(C)c(=O)n(C)c2n1	AmpC inh no detg 39.8µM
Cc1cc(C)c(S(=O)(=O)Nc2cccc3cccnc23)c(C)c1	none (no result: AmpC inh detg, SARS PLpro yeast, AmpC inh no detg)
CCc1ccc(S(=O)(=O)/N=C2\C=C(Nc3ccc(O)cc3)C(=O)c3ccccc32)cc1	FBPA Giardia inh 1.4µM
COc1ccc([C@@H]2CC(=O)c3c(O)cc(O[C@@H]4O[C@H](CO)[C@@H](O)[C@H](O)[C@H]4OC4O[C@@H](C)[C@H](O)[C@@H](O)[C@H]4O)cc3O2)cc1O (some centres not stated)	none (no result: AmpC inh detg, SARS PLpro yeast, AmpC inh no detg)
CCOC(=O)c1cnn(-c2cccc(Cl)c2)c1C1CCN(C(=O)OC(C)(C)C)CC1	none (no result: SARS PLpro yeast, FBPA Giardia inh, AmpC inh no detg)
O=c1cc(CO)oc(C(Nc2ccccn2)c2cccc(F)c2)c1O (configuration not stated)	AmpC inh detg inconclusive, FBPA Giardia inh inconclusive, AmpC inh no detg 40µM
